From PubChem
phage Ecoli inh: E. coli growth loss with phage present; growth absorbance; inhibition, % at 11.9 µM; actives 0.26% (n = 360,000); in the data active = inhibition above about 11%
AddAB inh: less growth of phage-infected E. coli with AddAB; inhibition, % at 11.9 µM; E. coli expressing H. pylori AddAB, absorbance growth; AID 435030; actives 0.29% (n = 330,000); in the data active = inhibition above about 12%;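 note: 0% = vehicle wells of infected cells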
E coli growth-1: bacterial growth inhibition, counter-screen for AddAB inhibitors; E. coli V3065 growth, OD600 absorbance, 18 h; inhibition, % at 11.9 µM; actives 0.27% (n = 330,000); AID 449728;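 active = inhibition above the campaign's mean inhibition across all tested compounds plus 3 SD, cut at about 9.9% in these data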;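 note: uninfected addAB+ strain grown without phage in ampicillin broth; 0% = DMSO wells and 100% = ciprofloxacin 0.95 µg/ml wells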
Tat transport: blocks Tat-dependent protein export in E. coli. AID 488895. inhibition, % at 10 µM. actives 0.036% (n = 340,000). E. coli MC4100 TorA-mCherry Tat export, fluorescence;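 active = mean replicate inhibition at least 50% and at least half of replicates individually reaching 50%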;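 note: exported cargo escapes ClpAP degradation while cytoplasmic cargo is degraded and loses fluorescence; 0% = median of neutral control wells and 100% = median of NaSCN control wells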
E coli growth-2: E. coli growth inhibition; AID 1053175; OD600 absorbance (concentration not given with the values); actives 0.21% (n = 330,000); Escherichia coli growth, OD600, 23 h; stronger effect = lower value;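 active = OD600 absorbance below the run mean of sample wells minus 3.6 SD, in any replicate, cut at about 0.56 in these data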
AddAB conf: confirmation screen: growth loss of phage-infected E. coli expressing H. pylori AddAB | E. coli V3065 expressing H. pylori AddAB, T4 phage, OD; T4 phage with gene 2 nonsense mutations | AID 488942 | actives 64% (n = 880) | shares compounds with AddAB inh | inhibition, % at 11.9 µM;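 active = mean inhibition above a set limit taken from the earlier primary screen, cut at about 13% in these data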;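 note: higher means less bacterial growth since AddAB block lets phage replicate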
RecBCD counter: AddAB counter-screen: growth loss of RecBCD+ E. coli infected with mutant T4 phage | shares compounds with AddAB inh | E. coli V66 + mutant T4 phage, OD growth | inhibition, % at 11.9 µM | actives 73% (n = 880);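 active = mean inhibition above the mean of solvent-only control wells plus 3 SD, cut at about 4% in these data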;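 note: optical density read after an 18 h incubation at 37 °C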
Bact viability: counter-screen: bacterial growth inhibition; inhibition, % at 11.9 µM; bacterial viability, absorbance (AddAB counterscreen); shares compounds with AddAB inh; AID 488956; actives 35% (n = 880); in the data active = inhibition above about 25%
RecBCD conf: growth loss of phage-infected V66 E. coli, RecBCD confirmation screen. actives 45% (n = 890). AID 651982. inhibition, % at 11.9 µM. shares compounds with phage Ecoli inh. E. coli V66 + T4 2- phage, growth OD;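 active = mean inhibition over triplicates exceeding the hit threshold derived in the original primary screen, cut at about 11% in these data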
Ecoli viability: bacterial viability inhibition counter-screen for RecBCD; inhibition, % at 11.9 µM; shares compounds with phage Ecoli inh; E. coli viability, absorbance (OD) growth; AID 651983; actives 29% (n = 890); in the data active = inhibition above about 20%;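 note: E. coli strain V66 grown with compound alone and no phage infection; 0% = bacteria with DMSO vehicle only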
AddAB counter: growth loss of phage-infected AddAB E. coli, RecBCD counter-screen. E. coli expressing H. pylori AddAB + T4 phage, OD growth; gene 2 mutant T4, recBCD-deleted host. inhibition, % at 11.9 µM. actives 45% (n = 890). shares compounds with phage Ecoli inh;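 active = mean inhibition above the solvent-only control wells' mean plus 3 SD, cut at about 22% in these data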;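 note: higher means less bacterial growth from phage killing when AddAB is blocked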
Active calls of the source: *; · = not tested or not shown. A selection: hits, their analogues and other compounds. The true share with any hit is near 0.5%.

SMILES	phage Ecoli inh	AddAB inh	E coli growth-1	Tat transport	E coli growth-2	AddAB conf	RecBCD counter	Bact viability	RecBCD conf	Ecoli viability	AddAB counter
Nc1nc(=S)c2ncn([C@@H]3O[C@H](CO)[C@@H](O)[C@H]3O)c2[nH]1	72*	89*	76*	-25	·	91*	63*	73*	57*	75*	81*
Cc1[nH]c(N=Nc2ccccc2)nc1N=Nc1ccccc1	12*	14*	16*	-3	·	10	8.2*	16	3	4	20
Cn1cc(S(=O)(=O)N2CCOCC2)cc1C(=O)Nc1ccc(Cl)cc1	2	1	0	-1	0.72	·	·	·	·	·	·
CCOC(=O)CC(=O)CSc1nc2c(cc1C#N)CCCCC2	4	1	-3	-8	0.74	·	·	·	·	·	·
N=C(N)SCc1ccc(Cl)cc1Cl	72*	82*	68*	-6	0.12*	86*	66*	89*	68*	69*	90*
NC(=O)c1cc2cc(Br)ccc2oc1=NCc1ccccc1	2	4	-1	11	0.75	·	·	·	·	·	·
Oc1ccccc1N=N/C(=N/Nc1ccccc1O)c1ccccc1	1	4	1	1	·	·	·	·	·	·	·
CC(=O)Nc1ccc2nc(NC(=O)c3ccco3)sc2c1	-1	1	-1	0	0.68	·	·	·	·	·	·
Oc1c(C(c2ccccc2Cl)N2CCCC2)ccc2cccnc12 (stereo not drawn)	16*	25*	24*	10	0.38*	13*	12*	1	4	6	16
CC(C)(C)Nc1nc(Cl)nc(Nc2ccccc2)n1	2	3	0	2	0.68	·	·	·	·	·	·
Oc1ccc(Cl)cc1Cc1cc(Cl)ccc1O	13*	13*	12*	0	0.13*	6	14*	3	9	11	7
COC(=O)N1C(=O)[C@](c2ccc(Cl)cc2)(C(C)C)N1C(=O)OC	2	1	-2	9	0.77	·	·	·	·	·	·
O=C(O)c1cn(-c2ccc(F)cc2)c2cc(Cl)c(F)cc2c1=O	14*	53*	55*	-5	0.066*	102*	99*	101*	98*	100*	99*
O=C(CSc1nc2ccccc2[nH]1)Nc1ccc(N2CCOCC2)cc1	13*	25*	14*	-16	0.6	13*	17*	15	8	12	13
COc1ccc(NC(=O)CN(C)C(=O)CCNC(=O)Nc2ccccc2)cc1	0	·	·	-11	0.68	·	·	·	·	·	·
O=c1c2cc(Br)ccc2nc(-c2cccc(C(F)(F)F)c2)n1O	17*	16*	16*	-13	0.71	8	16*	5	8	11	17
Cc1cc(-c2ccccc2)n(-c2cc(N/N=C/c3ccccc3O)ncn2)n1	16*	9	5	-4	·	·	·	·	6	7	4
Cc1ccc(C(C)C)c(OCc2ccc(C(=O)N/N=C/c3ccc(O)cc3O)cc2)c1	27*	13*	15*	-7	·	15*	18*	20	14*	17	24*
O=C(NCCSc1c[nH]c2ccccc12)c1c(F)cccc1F	0	-1	1	2	0.65	·	·	·	·	·	·
COc1ccccc1C(=O)NNC(=S)NC(=O)c1cccs1	1	4	0	8	·	·	·	·	·	·	·
CS(=O)(=O)c1ccc(C(=O)NC(Cc2ccccc2)c2ccccc2)cc1 (stereo not drawn)	1	3	2	9	0.69	·	·	·	·	·	·
O=C(NNC(=O)c1ccc([N+](=O)[O-])o1)c1ccccc1	26*	68*	86*	-2	0.35*	103*	23*	70*	18*	21*	102*
Cc1ccc(S(=O)(=O)N=C(c2ccc(F)cc2)N2CCOCC2)cc1	·	·	·	·	0.71	·	·	·	·	·	·
CCC(=O)NC(c1ccc(OC)cc1)c1cc(Cl)c2cccnc2c1O (stereo not drawn)	21*	26*	23*	0	0.65	21*	23*	18	13*	17	21*
CC(C)(C)c1ccc(OCCCC(=O)NNC(=O)c2ccccc2O)cc1	13*	20*	14*	11	0.71	7	10*	4	8	8	9
SMILES	phage Ecoli inh	AddAB inh	E coli growth-1	Tat transport	E coli growth-2	AddAB conf	RecBCD counter	Bact viability	RecBCD conf	Ecoli viability	AddAB counter
Cc1onc(-c2ccccc2)c1C(=O)NC(=S)NNC(=O)c1ccccc1O	24*	24*	25*	2	0.62	25*	24*	25	14*	17	29*
O=C(/C=C/c1ccccc1Cl)c1ccc(O)cc1	-2	1	-1	9	0.61	·	·	·	·	·	·
CCn1cc(C(=O)O)c(=O)c2cc(F)c(N3CCN(C(=S)NC(=O)c4cc(OC)cc(OC)c4)CC3)cc21	97*	98*	98*	22	0.083*	101*	100*	101*	104*	105*	106*
Cc1c(Cl)c([N+](=O)[O-])nn1Cc1ccc(C(=O)Nc2ccc(Cl)cn2)o1	2	1	0	-7	0.69	·	·	·	·	·	·
COc1ccc(NC(=O)c2ccc(Br)o2)cc1	4	5	2	-18	0.66	·	·	·	·	·	·
COc1cc(NC(=O)CSc2ccc(-c3ccccn3)nn2)cc(OC)c1	13*	13*	14*	0	0.7	10	11*	11	6	5	10
COC(=O)C(NC(=O)N1CCN(c2cccc(C(F)(F)F)c2)CC1)C(C)C (stereo not drawn)	·	·	·	·	0.7	·	·	·	·	·	·
O=c1c2ccccc2nc(N/N=C/c2ccc(O)cc2)n1O	2	2	2	-5	·	·	·	·	·	·	·
CN1CCN(C(c2ccc(C(F)(F)F)cc2)c2ccc3cccnc3c2O)CC1 (stereo not drawn)	17*	17*	27*	·	·	12	9.7*	7	4	4	7
O=c1c2ccccc2nc2n1CCS2(=O)=O	0	5	-2	-3	·	·	·	·	·	·	·
Cc1cnc(C(=O)OCC(=O)Nc2cc(S(=O)(=O)N3CCCCC3)ccc2Cl)cn1	0	2	3	-9	0.7	·	·	·	·	·	·
